Results on nine compounds are retold here after PubChem BioAssay (NCI).

What all share (assay): NCI-60 one-dose screen, 48 h (100 = growth as untreated, 0 = no growth, -100 = all killed)
One assay has as its system NCI-H23 lung. The settings on record: 10 µM unless noted.
For the next assay, the system named is NCI-H226 lung. The settings on record: 10 µM unless noted.
Another assay concerns NCI-H322M lung. The settings on record: 10 µM unless noted.
The subject of another assay is HOP-62 NSCLC. The settings on record: 10 µM unless noted.
Another assay relates to NCI-H460 lung. The settings on record: 10 µM unless noted.
Another assay relates to 786-0 renal. The settings on record: 10 µM unless noted.
The next assay concerns COLO 205 colon. The settings on record: 10 µM unless noted.
In another assay the test system is DU-145 prostate. The settings on record: 10 µM unless noted.
The test system of a further assay is K-562 leukemia. The settings on record: 10 µM unless noted.
The test system of a further assay is MALME-3M melanoma. The settings on record: 10 µM unless noted.
A further assay concerns MDA-MB-231 breast. The settings on record: 10 µM unless noted.
Another assay concerns RXF 393 renal. The settings on record: 10 µM unless noted.
In a further assay the test system is SF-268 CNS. The settings on record: 10 µM unless noted.
Another assay has as its system SF-295 CNS. The settings on record: 10 µM unless noted.
The next assay has as its system SF-539 CNS. The settings on record: 10 µM unless noted.
In a further assay the test system is M14 melanoma. The settings on record: 10 µM unless noted.
A further assay deals with A549/ATCC NSCLC. The settings on record: 10 µM unless noted.
The test system of a further assay is UACC-257 melanoma. The settings on record: 10 µM unless noted.
A further assay relates to HOP-92 NSCLC. The settings on record: 10 µM.
The subject of another assay is NCI-H522 lung. The settings on record: 10 µM.

Each structure is given as a SMILES string. This is part of a sample that, as a whole, favours compounds with a hit. Of some 83,000 tested, about 20% had one in any assay.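 Cell lines were cultured in 96-well plates, exposed to a single compound concentration, and assessed for percent growth 48 hours later.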 A number with no mark means an inactive call. Active and inactive are the calls of the source. The calls were made as follows: active = growth percent below 10; inactive = the rest.

On to `CC(=O)Oc1cc2ccccc2cc1C(C)C`, for which the growth is 107% with NCI-H23 lung; 101% with NCI-H226 lung; 115% in the assay on NCI-H322M lung; 104% in the assay on HOP-62 NSCLC; 99% in the assay on NCI-H460 lung; 101% in the assay on 786-0 renal. The growth with COLO 205 colon is 112%; in the assay on DU-145 prostate, 126%; in the assay on K-562 leukemia it was 117%; in the assay with MALME-3M melanoma, 111%; in the assay on MDA-MB-231 breast, 117%; with RXF 393 renal, 102%. The growth is 111% in the assay with SF-268 CNS, 96.8% in the assay with SF-295 CNS, 95% with SF-539 CNS and 106% with M14 melanoma.
For the compound `CC1(C)N=C(N)N=C(N)N1c1cccc(CCCCOc2ccccc2)c1`, the growth is 24% with NCI-H23 lung; 43.4% in the assay on NCI-H226 lung; 35.6% in the assay on NCI-H322M lung; 11.4% with HOP-62 NSCLC; 4.82% (active) in the assay on NCI-H460 lung; 11.2% in the assay with A549/ATCC NSCLC. The growth is 21.8% with 786-0 renal; 27.6% with DU-145 prostate; 16.2% in the assay on K-562 leukemia; 43.1% in the assay on MALME-3M melanoma; 46.8% with MDA-MB-231 breast; 50.2% in the assay with RXF 393 renal. For the same compound, the growth is 27.2% in the assay on SF-268 CNS, 34.1% in the assay with SF-539 CNS, 28.7% with UACC-257 melanoma and 23.6% with M14 melanoma.
Take `O=C(CN1CCN(c2cccc(Cl)c2)CC1)N1CCN(c2nnc(-c3ccc(Cl)cc3)c(-c3ccc(Cl)cc3)n2)CC1`: the growth is 87.7% with NCI-H23 lung; 76.7% in the assay with NCI-H226 lung; 77.8% in the assay on NCI-H322M lung; 116% in the assay on HOP-62 NSCLC; 76.5% in the assay with NCI-H460 lung; 91.2% in the assay on 786-0 renal. The growth with COLO 205 colon is 82.8%; in the assay on DU-145 prostate, 94.8%; in the assay with K-562 leukemia it was 38.8%; with MALME-3M melanoma it was 105%; in the assay with MDA-MB-231 breast it was 86.8%; in the assay with SF-268 CNS, 89.8%. Besides, the growth in the assay with SF-295 CNS was 84.3%; in the assay on SF-539 CNS, 74.4%; in the assay with M14 melanoma it was 106%.
Regarding `COc1cc(C(=O)Nc2ccc(N(C)C)cc2)cc(OC)c1OC`, the growth with NCI-H23 lung was 95.4%; with NCI-H226 lung, 91%; in the assay with NCI-H322M lung, 93.4%; in the assay on HOP-62 NSCLC it was 94.2%; in the assay on NCI-H460 lung, 99.8%; in the assay on 786-0 renal it was 96.4%. The growth was 100% in the assay with COLO 205 colon; 107% in the assay on DU-145 prostate; 42.8% in the assay with K-562 leukemia; 80.6% in the assay on MALME-3M melanoma; 96.4% in the assay on MDA-MB-231 breast; 95.7% with RXF 393 renal. Besides, the growth is 99.1% in the assay on SF-268 CNS, 91.7% in the assay on SF-295 CNS, 96.1% in the assay with SF-539 CNS and 89.8% in the assay with M14 melanoma.
Turning to `CCC(C)[C@H](NC(=O)Nc1cc(C(F)(F)F)cc(C(F)(F)F)c1)C(=O)N[C@@H](Cc1cn(C)cn1)C(=O)OC` (stereo partly specified), the growth in the assay with NCI-H23 lung was -83.2% [100 µM] (active); with NCI-H226 lung it was -50.6% [100 µM] (active); in the assay on NCI-H322M lung, -96.8% [100 µM] (active); in the assay on HOP-62 NSCLC, -99.2% [100 µM] (active); with NCI-H460 lung, -64.5% [100 µM] (active); in the assay on A549/ATCC NSCLC, -76% [100 µM] (active). Besides, the growth in the assay with 786-0 renal was -88.4% [100 µM] (active); with DU-145 prostate, -96.4% [100 µM] (active); in the assay on K-562 leukemia it was -68.3% [100 µM] (active); with MALME-3M melanoma it was -86.5% [100 µM] (active); with MDA-MB-231 breast it was -96.3% [100 µM] (active); in the assay with RXF 393 renal, -86.6% [100 µM] (active). For the same compound, the growth with SF-268 CNS is -87.9% [100 µM] (active); in the assay with SF-295 CNS, -93.3% [100 µM] (active); in the assay on SF-539 CNS it was -96% [100 µM] (active); with UACC-257 melanoma, -97.5% [100 µM] (active); in the assay with M14 melanoma it was -89.7% [100 µM] (active).
Consider `CC[n+]1c(C)ccc2cc(C)ccc21`, for which the growth was 96% in the assay on NCI-H23 lung; 93.6% in the assay with NCI-H226 lung; 111% in the assay on NCI-H322M lung; 97.5% with HOP-62 NSCLC; 110% in the assay with NCI-H460 lung; 75.3% in the assay on A549/ATCC NSCLC. Moreover, the growth with COLO 205 colon was 101%; in the assay with DU-145 prostate it was 126%; in the assay with K-562 leukemia it was 91.2%; with MALME-3M melanoma, 131%; in the assay on MDA-MB-231 breast it was 91.7%; with RXF 393 renal it was 111%. For the same compound, the growth in the assay on SF-268 CNS is 102%; in the assay on SF-295 CNS, 119%; with SF-539 CNS, 110%; in the assay on UACC-257 melanoma, 105%.
Consider `OC(c1ccccc1)(c1ccccc1)C(F)(F)F`, for which the growth in the assay with NCI-H23 lung was 97.4%; with NCI-H226 lung, 112%; with NCI-H322M lung, 116%; with HOP-62 NSCLC, 102%; with HOP-92 NSCLC it was 95.7%; with NCI-H522 lung, 84.6%. Further, the growth in the assay with A549/ATCC NSCLC was 99.1%; in the assay on 786-0 renal it was 106%; in the assay on COLO 205 colon, 107%; in the assay on DU-145 prostate it was 109%; in the assay with K-562 leukemia, 99.7%; with MALME-3M melanoma it was 122%. The growth in the assay with MDA-MB-231 breast was 101%; in the assay with RXF 393 renal, 120%; in the assay on SF-268 CNS it was 82.8%; in the assay with SF-295 CNS, 107%; in the assay with SF-539 CNS, 101%; with UACC-257 melanoma, 104%.
Take `OCCN1CCCN(CCCN2c3ccccc3Sc3ccc(C(F)(F)F)cc32)CC1`: the growth with NCI-H23 lung is 68.8%; with NCI-H226 lung it was 92.7%; in the assay on NCI-H322M lung it was 73.6%; with HOP-62 NSCLC, 74.8%; in the assay with NCI-H460 lung, 40.7%; with 786-0 renal it was 65.1%. The growth with COLO 205 colon is -81.8% (active); in the assay with DU-145 prostate it was 78.8%; with K-562 leukemia it was 2.61% (active); with MALME-3M melanoma, 44.5%; in the assay with MDA-MB-231 breast it was 64.9%; with RXF 393 renal, 47%. In addition, the growth with SF-268 CNS was 64.9%; with SF-295 CNS, 31%; in the assay with SF-539 CNS, 67.2%; with M14 melanoma, 7.54% (active).
Consider `CNc1nc2ncn(C)c2c(=O)[nH]1`, for which the growth in the assay on NCI-H23 lung is 105%; with NCI-H226 lung, 98.5%; with NCI-H322M lung it was 88.2%; with HOP-62 NSCLC, 96.5%; in the assay on NCI-H460 lung, 103%; in the assay on 786-0 renal it was 103%. Further, the growth in the assay with COLO 205 colon is 94.5%; in the assay on DU-145 prostate it was 106%; with K-562 leukemia, 65.5%; in the assay on MALME-3M melanoma, 98.8%; in the assay on MDA-MB-231 breast, 90.9%; with RXF 393 renal, 106%. Also, the growth is 95.5% with SF-268 CNS, 101% in the assay with SF-295 CNS, 96.2% in the assay on SF-539 CNS and 112% in the assay with M14 melanoma.
